# From PubChem
# The full list was thinned out, with hits kept by preference.
# Vaccinia pol inh: vaccinia E9 polymerase processive synthesis inhibitors, primary screen, biochemical, absorbance; Vaccinia virus DNA polymerase (E9) processive complex; 0.94% of 46,000 active; normalized absorbance, % (no concentration beside the values); in vitro processive DNA synthesis, absorbance read-out; stronger effect = lower value; AID 493162, 2011; in the data active = normalized absorbance mostly below about 85%, no sharp cut-off; inactive = mostly above about 86%
# An asterisk follows results filed as active.
SMILES,Vaccinia pol inh
CC(=O)Nc1cccc(Oc2nc(C)nc3sc4c(c23)CCCC4)c1,100
CC1CN(C(=O)COc2ccccc2C#N)CC(C)O1 (stereo not given),94
COc1ccc2sc(N(CCN(C)C)C(C)=O)nc2c1,99
CCn1c2ccccc2c2cc(N)ccc21,92
O=C1CSC(=S)N1/N=C/c1cc(Br)cc(Br)c1O,81*
CCOC(=O)c1c(CN2CCCC2)n(C)c2cc(Br)c(OC)cc12,99
COc1cc(C=Nc2ccc(C)cc2)ccc1OC(C)=O,97
CCN1CCCC1CNC(=O)c1ccc2c(c1)sc1nc(-c3cccc(OC)c3)cn12 (stereo not given),47*
c1cc(N2CCOCC2)ccc1NC1=NCCS1,89
COc1ccc(-n2c(SC)nnc2-c2ccc(OC)c(OC)c2)cc1,105
O=C(CCSc1ccccc1)Nc1nc(-c2cccnc2)cs1,98
COc1ccc(N=Cc2ccccc2F)cc1,52*
CCC1CN(C(=O)NCc2ccc(C)cc2)c2ccccc2S1 (stereo not given),102
Nc1ccc2c(c1)nc(-c1ccccc1)c1cc(N)ccc12,98
CNC(=O)CC1Nc2ccccc2NC1=O (stereo not given),103
Cc1cccn2c(=O)c(/C=C3\SC(=S)N(C)C3=O)c(N3CCCC3)nc12,100
CN(CC(O)Cn1c2ccccc2c2ccccc21)S(C)(=O)=O (stereo not given),109
COC(CNC(=O)c1ccc2c(c1)N(Cc1ccc(Cl)cc1)CCS2)OC,94
O=C(O)CNC(=O)C1CCCCC1,103
N#Cc1ccc(Cl)cc1NC(=O)CSc1ccccn1,92
CN(C(=O)c1cn(C2CCCC2)c(=O)c2c1c1ccccc1n2C)c1cccc(C(F)(F)F)c1,96
CN1C(=O)/C(=C\c2ccccc2)Sc2ccc(C(=O)NC3CCCCC3)cc21,81
COC(=O)c1ccc(OCC(O)CN2C(C)CCCC2C)cc1 (stereo not given),100
CCNc1nc(SCC(=O)NC(=O)NCc2ccccc2)nc2sc3c(c12)CCN(C)C3,94
c1ccc(CN2CN=C(Nc3nc4ccccc4s3)NC2)cc1,108
SMILES,Vaccinia pol inh
Cc1cc2cc(CNC(=O)Cc3ccccc3)ccc2[nH]1,100
CC[C@H](C)[C@H](N)C(=O)N[C@@H](CC(N)=O)C(=O)N[C@@H](CC(C)C)C(=O)N[C@@H](CCCCN)C(=O)N[C@@H](C)C(=O)N[C@@H](CC(C)C)C(=O)N[C@@H](C)C(=O)N[C@@H](C)C(=O)N[C@@H](CC(C)C)C(=O)N[C@@H](C)C(=O)N[C@@H](CCCN)C(=O)N[C@@H](C)C(=O)N[C@@H](CC(C)C)C(=O)N[C@@H](CC(C)C)C(N)=O,45*
O=C(O)CCc1nc2ccc(C(=O)O)cc2[nH]1,100
O=C(NCCCN1CCCCC1)c1ccc2c(c1)sc1nc(-c3ccccc3)cn12,58*
CC(C)(CN1CCCCCC1)NS(=O)(=O)c1ccccc1,96
Cc1ccc(CCNC(=O)c2coc3nc4ccccc4nc23)cc1,103
COc1ccc(Nc2cc(C(=O)N3CCc4ccccc4C3)c3ccccc3n2)c(OC)c1,101
Cc1ccc(C(=O)/C=C2/CC(c3ccccc3)NCCN2)c(O)c1 (stereo not given),100
CC1CCN(CCCNC(=O)c2ccc(/C=C3\Oc4ccccc4NC3=O)cc2)CC1,70*
O=C(O)c1ccccc1SC/C=C/c1ccccc1,83*
CCOC(=O)C(C)Sc1ncnc2c1nnn2-c1ccc(OC)cc1 (stereo not given),97
COc1ccc(Nc2nc(N3CCN(C)CC3)nc3ccccc23)c(OC)c1,53*
COC(=O)c1cccc2c(Br)ccc(C(=O)OC)c12,100
CCN(CC)c1cc(C)c2cc(NC(=O)c3ccc(Br)c(OC)c3)ccc2n1,98
Fc1ccc(N=Cc2ccco2)c(F)c1F,101
O=c1/c(=C\c2ccccc2)sc2nncn12,92
Cc1cccc(N(CC(=O)Nc2ccc3c(c2)oc2ccccc23)S(=O)(=O)c2ccccc2)c1,100
COc1ccc(/C=C2\CC/C(=C\CC(C)C)C2=O)cc1Br,100
O=C1CCCc2oc3ccc(NS(=O)(=O)c4cccs4)cc3c21,97
O=C(Oc1ccc(Cl)c2cccnc12)c1ccco1,101
COc1ccc2[nH]c3nc(=S)[nH]nc3c2c1,101
Cc1c(C(=O)/C=C/N(C)C)nnn1-c1ccccc1,96
Cc1cc(C)nc(N2Cc3ccccc3C2=N)n1,69*
CCc1ccccc1N(C)C(=O)CCn1c(=S)oc2ccccc21,88
Cc1nc(N=C(N)N)nc2ccccc12,81
SMILES,Vaccinia pol inh
CCCOC(=O)CN1C(=O)/C(=C/c2ccccc2)SC1=S,86
CCn1c2ccccc2n2cc(-c3ccccc3)nc12,94
COc1ccc(C2Nn3c(C)nnc3SC2C(=O)c2ccc(Cl)cc2)cc1 (stereo not given),101
CCS(=O)(=O)N1CCN=C1SCc1cccc2ccccc12,29*
O=C(c1cc(-c2ccccc2O)no1)N1CCOCC1,98
O=C(COCC(=O)Nc1ccc(Cl)cc1F)Nc1ccc(Cl)cc1F,105
COc1cccc2cc(-c3nnc(Nc4ccccc4F)s3)c(=O)oc12,98
O=C(CN1CC(c2ccccc2)CC1=O)NCCc1ccccc1 (stereo not given),105
COc1ccccc1/C=C/C=c1\sc2nc(-c3cc(OC)c(OC)c(OC)c3)nn2c1=O,100
CCC(=O)Nc1nnc(SCc2cccc(F)c2)s1,100
Nc1ccccc1SCC(=O)N1CCc2ccccc21,79*
O=C(NCCN1CCCCCC1)c1ccc2c(c1)ncn2C1CCCCC1,97
CCc1c(C)nc2ccc(OC)cc2c1Cl,104
O=C(NC(Nc1cccc2ccccc12)C(=O)c1ccccc1)c1ccco1 (stereo not given),97
CC(C)CC(=O)Nc1nnc(SCc2ccccc2)s1,99
COc1ccc2ncc(C(=O)c3ccccc3)c(N3CCCCC3)c2c1,106
COC(=O)c1ccc(NC(=S)N(C(C)C)C(C)C)cc1,95
Cn1nnnc1SCC1=C(C(=O)O)N2C(=O)C(NC(=O)C(O)c3ccccc3)C2SC1 (stereo not given),64*
CCN(CC)CCNc1ccc(CO)c2sc3ccccc3c(=O)c12,60*
O=C1NC(=O)C(Cc2ccc(C(=O)O)cc2)S1 (stereo not given),120
COc1ccc(N=Cc2cn(-c3ccc(OC)cc3)cc2C=Nc2ccc(OC)cc2)cc1,68
Cc1cc(N)c2ccccc2[n+]1CCCCCCCCCC[n+]1c(C)cc(N)c2ccccc21,35*
Cc1nn(-c2ccccc2)c(C)c1Sc1ccccc1,100
CNc1nc(N2CCc3ccccc32)ncc1F,56*
CCOC(=O)c1cnc2c(ccc3ccccc32)c1NC1CC(C)(C)NC(C)(C)C1,58*
SMILES,Vaccinia pol inh
O=C1OC(c2ccccc2)OC(=O)C1=Cc1ccc(-c2cccc(Br)c2)o1 (stereo not given),100
Cc1cc(=O)oc2cc(OCC(=O)N(C)C)ccc12,100
N#CC(C(=O)N1CCCCC1)C(CC(=O)c1ccccc1)c1cccc(Br)c1 (stereo not given),101
Cc1ccc(-c2noc(CN(C3CCCCC3)S(=O)(=O)c3ccccc3)n2)cc1,64*
CSc1cccc(NC(=S)N(CCc2ccncc2)C(C)C)c1,95
CCOC(=O)C(C)n1nc(C)c2sc3ccccc3c2c1=O (stereo not given),92
OC(CC#CCN1CCCC1)(c1ccccc1)C1CCCC1 (stereo not given),105
O=C(NCCN1Cc2ccccc2C1=O)Nc1cccc(Cl)c1,100
CC(=O)Oc1ccc(C(C)(C)c2ccc(OC(C)=O)cc2)cc1,101
CC(C)N(Cc1nc(-c2ccccc2)no1)C(=O)C1CCCCC1,99
O=C1CC(Sc2ccc3ccccc3c2)C2COC1O2 (stereo not given),36*
COc1ccccc1C1CCN(C(=O)CSCc2cccc3ccccc23)CC1,103
O=C(Nc1ccccc1)Nc1ccc(Br)cc1,100
O=C(OCc1cccc(COC(=O)c2ccccc2)c1F)c1ccccc1,100
O=C1c2cccc3cccc(c23)C(=O)N1c1ccc(O)cc1,96
O=C(NCC1CCCO1)Nc1ccc(Cl)cc1 (stereo not given),80
COC(=O)c1ccc2nc(NC(=O)C(C)C)sc2c1,101
NS(=O)(=O)c1ccc(Cl)cc1Sc1ccccc1C(=O)O,86
CCOC(=O)c1[nH]c(C)c(C(=O)N2CCCCC2C)c1C (stereo not given),98
